Experimental data published in article PMC7862700, “An all-to-all approach to the identification of sequence-specific readers for epigenetic DNA modifications on cytosine”.

Tests used:
Assay in all cases: DAPPL (digital affinity profiling via proximity ligation, sequencing); 10 mM Tris-HCl pH 7.5, 50 mM NaCl, 1 mM DTT, 4% glycerol, room temperature, 30 min; GST-TFs on glutathione beads, 16-mer random dsDNA library, 0.1% formaldehyde crosslink after washing; high values mean tight binding
Settings in all cases: protein: recombinant; tags: N-terminal GST; dsDNA, one strand shown
[1] = target: ELF4 (Homo sapiens, UniProt Q99607 1-663)
In short: (§1)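 Human transcription factors were made in yeast as GST fusions, captured on glutathione beads and barcoded with DNA. With a tag-only sample included, the pool was incubated with 200 nmole of a random double-stranded 16-mer DNA library in Tris/NaCl/DTT/glycerol buffer at room temperature for 30 min, then crosslinked with 0.1% formaldehyde after washing, ligated by proximity, amplified and sequenced. For binding signal, each hexamer's read frequency for a factor is divided by its frequency for the tag-only sample.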

[2] = target: T1, ELF3 (Homo sapiens, UniProt P78545 1-371)
T1 sequence: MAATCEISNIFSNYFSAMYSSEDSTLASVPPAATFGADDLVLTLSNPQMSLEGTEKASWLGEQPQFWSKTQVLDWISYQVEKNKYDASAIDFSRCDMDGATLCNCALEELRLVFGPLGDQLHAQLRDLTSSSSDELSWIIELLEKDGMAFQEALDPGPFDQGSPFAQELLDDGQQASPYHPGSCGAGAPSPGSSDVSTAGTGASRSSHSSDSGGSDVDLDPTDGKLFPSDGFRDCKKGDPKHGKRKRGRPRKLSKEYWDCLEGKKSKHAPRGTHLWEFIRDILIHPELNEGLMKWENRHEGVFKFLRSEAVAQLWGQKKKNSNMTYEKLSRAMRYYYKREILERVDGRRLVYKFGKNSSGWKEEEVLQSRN
In short: as §1

[3] = target: CRX (Homo sapiens, UniProt O43186 1-299)
In short: as §1

[4] = target: T2, ETV3L (Homo sapiens, UniProt Q6ZN32 1-361)
T2 sequence: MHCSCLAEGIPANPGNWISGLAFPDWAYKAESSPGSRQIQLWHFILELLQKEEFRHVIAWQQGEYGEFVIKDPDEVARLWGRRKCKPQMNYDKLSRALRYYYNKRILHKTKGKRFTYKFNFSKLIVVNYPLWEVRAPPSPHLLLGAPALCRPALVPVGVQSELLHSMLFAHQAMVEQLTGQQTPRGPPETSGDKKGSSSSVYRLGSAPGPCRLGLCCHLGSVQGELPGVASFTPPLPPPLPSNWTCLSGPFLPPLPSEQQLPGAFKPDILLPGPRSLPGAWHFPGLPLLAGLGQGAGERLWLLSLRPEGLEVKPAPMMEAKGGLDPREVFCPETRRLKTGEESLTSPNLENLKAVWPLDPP
In short: as §1

[5] = target: T3, ELK4 (Homo sapiens, UniProt P28324-2 1-405)
T3 sequence: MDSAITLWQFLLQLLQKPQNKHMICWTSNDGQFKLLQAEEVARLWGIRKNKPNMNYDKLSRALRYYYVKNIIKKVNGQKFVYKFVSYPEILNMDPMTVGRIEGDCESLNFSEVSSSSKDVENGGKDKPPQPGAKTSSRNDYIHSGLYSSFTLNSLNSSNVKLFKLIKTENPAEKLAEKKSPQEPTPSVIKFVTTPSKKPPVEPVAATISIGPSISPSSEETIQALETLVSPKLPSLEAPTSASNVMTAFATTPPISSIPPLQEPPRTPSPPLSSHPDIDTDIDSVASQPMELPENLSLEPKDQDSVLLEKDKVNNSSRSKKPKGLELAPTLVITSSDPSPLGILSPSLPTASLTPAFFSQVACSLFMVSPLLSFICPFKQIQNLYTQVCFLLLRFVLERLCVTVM
In short: as §1

[6] = target: T4, ETV2 (Homo sapiens, UniProt O00321 1-342)
T4 sequence: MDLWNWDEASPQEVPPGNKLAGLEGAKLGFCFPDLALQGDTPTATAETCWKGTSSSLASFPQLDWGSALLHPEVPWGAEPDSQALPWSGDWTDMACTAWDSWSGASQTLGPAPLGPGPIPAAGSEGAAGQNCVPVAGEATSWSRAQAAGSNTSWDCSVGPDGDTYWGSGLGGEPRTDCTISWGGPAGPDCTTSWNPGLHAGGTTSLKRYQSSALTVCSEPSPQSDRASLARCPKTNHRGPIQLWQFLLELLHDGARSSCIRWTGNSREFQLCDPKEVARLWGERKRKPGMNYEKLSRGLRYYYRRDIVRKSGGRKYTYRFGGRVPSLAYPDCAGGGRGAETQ
In short: as §1

[7] = target: T5, ELK1 (Homo sapiens, UniProt P19419 1-428)
T5 sequence: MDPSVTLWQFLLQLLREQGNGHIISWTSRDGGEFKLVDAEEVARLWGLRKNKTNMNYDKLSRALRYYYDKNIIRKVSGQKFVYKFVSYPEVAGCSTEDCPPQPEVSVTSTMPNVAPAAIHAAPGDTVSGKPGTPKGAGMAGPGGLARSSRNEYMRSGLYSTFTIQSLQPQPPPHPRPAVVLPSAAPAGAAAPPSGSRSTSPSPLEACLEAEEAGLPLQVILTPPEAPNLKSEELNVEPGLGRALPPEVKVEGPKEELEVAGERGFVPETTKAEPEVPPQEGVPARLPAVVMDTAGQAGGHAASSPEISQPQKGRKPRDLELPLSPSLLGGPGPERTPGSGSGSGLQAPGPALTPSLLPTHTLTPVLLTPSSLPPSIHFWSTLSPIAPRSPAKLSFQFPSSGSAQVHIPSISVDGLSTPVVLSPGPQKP
In short: as §1

[8] = target: T6, ERG (Homo sapiens, UniProt P11308 1-479)
T6 sequence: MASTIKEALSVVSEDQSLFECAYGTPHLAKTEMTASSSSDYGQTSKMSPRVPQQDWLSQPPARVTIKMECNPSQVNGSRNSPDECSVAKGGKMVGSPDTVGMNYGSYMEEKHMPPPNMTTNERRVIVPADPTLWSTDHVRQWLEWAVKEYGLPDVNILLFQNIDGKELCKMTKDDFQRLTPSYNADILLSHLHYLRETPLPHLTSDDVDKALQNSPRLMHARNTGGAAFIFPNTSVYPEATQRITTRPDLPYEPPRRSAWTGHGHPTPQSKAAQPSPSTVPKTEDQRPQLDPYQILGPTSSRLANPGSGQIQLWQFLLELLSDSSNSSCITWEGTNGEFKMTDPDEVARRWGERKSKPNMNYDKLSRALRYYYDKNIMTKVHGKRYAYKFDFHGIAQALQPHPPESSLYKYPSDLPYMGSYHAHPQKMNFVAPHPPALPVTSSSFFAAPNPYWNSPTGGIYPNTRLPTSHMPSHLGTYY
In short: as §1

[9] = target: SPIB (Homo sapiens, UniProt Q01892 1-262)
In short: as §1

[10] = target: T7, SPDEF (Homo sapiens, UniProt O95238 1-335)
T7 sequence: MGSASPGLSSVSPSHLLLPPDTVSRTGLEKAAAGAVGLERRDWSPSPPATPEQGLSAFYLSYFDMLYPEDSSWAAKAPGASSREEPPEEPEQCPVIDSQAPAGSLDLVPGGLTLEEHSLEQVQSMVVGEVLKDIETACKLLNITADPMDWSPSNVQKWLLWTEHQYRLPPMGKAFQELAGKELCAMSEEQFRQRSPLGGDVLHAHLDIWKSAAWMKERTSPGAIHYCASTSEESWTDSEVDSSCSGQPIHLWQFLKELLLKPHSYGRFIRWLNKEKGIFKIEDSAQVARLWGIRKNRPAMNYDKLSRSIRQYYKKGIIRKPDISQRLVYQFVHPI
In short: as §1

[11] = target: T8, ELF5 (Homo sapiens, UniProt Q9UKW6-2 1-255)
T8 sequence: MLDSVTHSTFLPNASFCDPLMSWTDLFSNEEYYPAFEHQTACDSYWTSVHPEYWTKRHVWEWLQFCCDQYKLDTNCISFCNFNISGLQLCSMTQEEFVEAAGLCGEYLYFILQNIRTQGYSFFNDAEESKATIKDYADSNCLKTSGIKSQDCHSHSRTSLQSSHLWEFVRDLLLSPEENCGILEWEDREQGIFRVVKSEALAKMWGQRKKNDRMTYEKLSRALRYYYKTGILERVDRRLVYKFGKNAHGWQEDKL
In short: as §1

[12] = target: T9, ELK3 (Homo sapiens, UniProt P41970 1-407)
T9 sequence: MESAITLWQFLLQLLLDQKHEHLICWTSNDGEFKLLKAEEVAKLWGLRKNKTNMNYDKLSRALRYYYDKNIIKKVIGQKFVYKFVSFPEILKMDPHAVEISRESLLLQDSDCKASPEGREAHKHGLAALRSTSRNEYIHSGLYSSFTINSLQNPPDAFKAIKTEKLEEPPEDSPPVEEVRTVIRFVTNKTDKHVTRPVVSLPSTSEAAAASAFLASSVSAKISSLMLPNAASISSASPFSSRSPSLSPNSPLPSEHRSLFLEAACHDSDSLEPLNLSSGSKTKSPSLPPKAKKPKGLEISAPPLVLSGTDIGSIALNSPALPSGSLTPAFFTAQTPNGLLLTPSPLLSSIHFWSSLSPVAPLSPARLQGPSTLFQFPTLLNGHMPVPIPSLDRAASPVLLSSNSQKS
In short: as §1

[13] = target: T10, ETS2 (Homo sapiens, UniProt P15036 1-469)
T10 sequence: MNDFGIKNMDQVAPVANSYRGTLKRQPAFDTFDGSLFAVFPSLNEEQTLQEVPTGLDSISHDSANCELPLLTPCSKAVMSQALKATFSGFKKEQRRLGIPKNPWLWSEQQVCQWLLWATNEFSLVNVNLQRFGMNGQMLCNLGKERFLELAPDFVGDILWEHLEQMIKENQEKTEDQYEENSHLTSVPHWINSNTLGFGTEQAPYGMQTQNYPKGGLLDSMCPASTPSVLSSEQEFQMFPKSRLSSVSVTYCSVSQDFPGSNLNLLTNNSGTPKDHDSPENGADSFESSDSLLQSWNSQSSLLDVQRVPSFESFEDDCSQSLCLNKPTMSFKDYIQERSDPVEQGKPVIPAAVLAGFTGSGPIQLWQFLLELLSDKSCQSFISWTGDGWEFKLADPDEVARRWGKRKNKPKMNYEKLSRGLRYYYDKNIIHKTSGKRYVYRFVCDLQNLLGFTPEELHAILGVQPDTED
In short: as §1

[14] = target: T11, ETV7 (Homo sapiens, UniProt Q9Y603 1-341)
T11 sequence: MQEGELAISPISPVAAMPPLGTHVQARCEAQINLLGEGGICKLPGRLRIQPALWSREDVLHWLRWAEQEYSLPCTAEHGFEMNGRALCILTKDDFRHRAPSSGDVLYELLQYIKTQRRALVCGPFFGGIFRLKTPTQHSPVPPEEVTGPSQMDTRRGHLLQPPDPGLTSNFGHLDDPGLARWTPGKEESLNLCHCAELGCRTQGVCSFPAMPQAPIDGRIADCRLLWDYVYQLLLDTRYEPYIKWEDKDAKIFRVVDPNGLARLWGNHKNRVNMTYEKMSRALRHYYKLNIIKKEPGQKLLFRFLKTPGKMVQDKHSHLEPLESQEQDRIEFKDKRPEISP
In short: as §1

Sequence of CRX (O43186 whole entry): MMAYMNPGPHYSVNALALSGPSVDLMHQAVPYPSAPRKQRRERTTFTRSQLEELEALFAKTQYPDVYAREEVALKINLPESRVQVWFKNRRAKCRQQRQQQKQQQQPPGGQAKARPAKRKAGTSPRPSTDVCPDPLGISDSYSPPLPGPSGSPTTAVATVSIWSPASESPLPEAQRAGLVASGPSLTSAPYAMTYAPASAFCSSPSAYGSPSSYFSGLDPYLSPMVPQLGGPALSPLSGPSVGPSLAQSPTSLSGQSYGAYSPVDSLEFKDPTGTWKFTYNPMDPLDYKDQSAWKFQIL
Sequence of SPIB (Q01892 whole entry): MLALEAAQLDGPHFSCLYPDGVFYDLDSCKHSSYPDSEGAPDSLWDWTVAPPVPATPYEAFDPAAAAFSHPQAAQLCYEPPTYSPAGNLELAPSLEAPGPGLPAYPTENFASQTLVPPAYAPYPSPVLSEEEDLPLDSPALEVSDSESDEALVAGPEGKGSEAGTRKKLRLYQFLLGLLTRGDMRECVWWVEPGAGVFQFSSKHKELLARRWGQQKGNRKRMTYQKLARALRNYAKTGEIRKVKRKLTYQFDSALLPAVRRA
Sequence of ELF4 (Q99607 whole entry, the tested form may be a part): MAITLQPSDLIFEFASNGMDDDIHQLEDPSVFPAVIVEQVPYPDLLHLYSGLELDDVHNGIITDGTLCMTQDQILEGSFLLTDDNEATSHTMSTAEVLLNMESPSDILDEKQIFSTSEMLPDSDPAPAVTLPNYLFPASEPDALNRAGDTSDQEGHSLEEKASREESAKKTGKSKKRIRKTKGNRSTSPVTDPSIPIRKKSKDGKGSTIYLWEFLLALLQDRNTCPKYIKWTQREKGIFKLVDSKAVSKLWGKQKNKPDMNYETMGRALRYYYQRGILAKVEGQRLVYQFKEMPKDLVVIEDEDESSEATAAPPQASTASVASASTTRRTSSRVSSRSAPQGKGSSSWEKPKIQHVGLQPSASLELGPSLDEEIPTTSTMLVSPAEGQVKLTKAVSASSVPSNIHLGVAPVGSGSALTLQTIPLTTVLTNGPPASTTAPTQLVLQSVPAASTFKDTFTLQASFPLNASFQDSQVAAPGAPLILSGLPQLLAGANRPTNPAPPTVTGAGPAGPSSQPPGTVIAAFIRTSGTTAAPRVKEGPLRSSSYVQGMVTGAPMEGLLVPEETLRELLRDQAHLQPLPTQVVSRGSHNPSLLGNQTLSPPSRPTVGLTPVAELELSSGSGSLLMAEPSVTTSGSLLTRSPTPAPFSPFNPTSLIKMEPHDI

GACTAT was tested, and the binding signal [1] was 1.01 fold enrichment (6-mer frequency, TF over GST control), the binding signal [2] was 1.03 fold enrichment (6-mer frequency, TF over GST control) and the binding signal [3] was 1.02 fold enrichment (6-mer frequency, TF over GST control). For the same sequence, the binding signal [4] was 1.04 fold enrichment (6-mer frequency, TF over GST control).
ATAGTG was tested, and the binding signal [5] was 1.06 fold enrichment (6-mer frequency, TF over GST control).
In the case of GCGCAC, the binding signal [5] is reported as 1.07 fold enrichment (6-mer frequency, TF over GST control) and the binding signal [4] is reported as 1.03 fold enrichment (6-mer frequency, TF over GST control).
CCATAG was tested, and the binding signal [5] was 1.06 fold enrichment (6-mer frequency, TF over GST control) and the binding signal [6] was 1.01 fold enrichment (6-mer frequency, TF over GST control).
For GATCCG, the binding signal [7] was 1.01 fold enrichment (6-mer frequency, TF over GST control), the binding signal [8] was 1.04 fold enrichment (6-mer frequency, TF over GST control) and the binding signal [9] was 1.05 fold enrichment (6-mer frequency, TF over GST control). The binding signal [5] was 1 fold enrichment (6-mer frequency, TF over GST control), the binding signal [10] was 1.65 fold enrichment (6-mer frequency, TF over GST control) and the binding signal [11] was 1.02 fold enrichment (6-mer frequency, TF over GST control).
With AAAGTC the binding signal [12] was 1.08 fold enrichment (6-mer frequency, TF over GST control), the binding signal [5] was 1.08 fold enrichment (6-mer frequency, TF over GST control) and the binding signal [3] was 1.01 fold enrichment (6-mer frequency, TF over GST control). The binding signal [13] was 1.03 fold enrichment (6-mer frequency, TF over GST control) and the binding signal [14] was 1.05 fold enrichment (6-mer frequency, TF over GST control).
